Assay results as given in ChEMBL document CHEMBL4513146, “CO-ADD screening of Karazin Kharkiv National University (Ukraine) compounds”.
Results with a measured potency or affinity are listed apart.

Key:
Staphylococcus aureus = details: Concentration 32 ug.mL-1;; ASSAY_TEST Inhibition of Bacterial Growth; detection method Absorption (OD600); MEDIA CAMHB; plate type 384well; NBS; CORNING #3640; time 18 hr
Escherichia coli = details: Concentration 32 ug.mL-1;; ASSAY_TEST Inhibition of Bacterial Growth; detection method Absorption (OD600); MEDIA CAMHB; plate type 384well; NBS; CORNING #3640; time 18 hr

| Structure (SMILES) | Inhibition (Staphylococcus aureus) [%] | Inhibition (Escherichia coli) [%] |
| --- | --- | --- |
| COc1ccc(NC(=O)Cn2nc3ccc(-c4ccccc4)nn3c2=O)cc1Cl | -3.72 | -7.68 |
| CCCN(C)c1nccn2c(=O)n(CC(=O)Nc3ccc(Br)cc3)nc12 | 8.04 | -5.88 |
| COc1ccccc1-n1ccn2c(SCc3cccc(Cl)c3)nnc2c1=O | -2.16 | -0.92 |
| Cc1nnc2ccc(S(=O)(=O)N(Cc3ccc(F)cc3)c3cc(F)cc(F)c3)cn12 | 4.18 | -6.59 |
| COc1ccc(-c2cc3c4nnc(SCC(=O)Nc5ccccc5Cl)n4ccn3n2)cc1 | -12.96 | -8.41 |
| CCC(C)NC(=O)Cn1nc2n(CC(C)C)c(=O)c3ccc(C(=O)NC4CCCCC4)cc3n2c1=O (configuration not stated) | 7.36 | -3.14 |
| CCOc1ccc(-n2ccn3c(SCC(=O)c4ccccc4)nnc3c2=O)cc1 | 6.87 | 1.63 |
| Cc1ccc(NC(=O)CSc2nnc3ccc(C(=O)Nc4cccc(F)c4)cn23)c(C)c1 | 12.19 | -1.6 |
| Cc1cc(Br)ccc1NC(=O)Cn1nc2c(Sc3cccc(F)c3)nccn2c1=O | 10.13 | -1.3 |
| COc1ccc(NC(=O)Cn2nc3ccc(-c4ccccc4)nn3c2=O)cc1 | 6.57 | -0.4 |
| CCc1ccccc1NC(=O)Cn1nc2c(Sc3ccccc3CC)nccn2c1=O | 13.37 | -2.13 |
| COc1ccc(NC(=O)CSc2nnc3c(=O)n(-c4ccccc4)ccn23)cc1 | -4.77 | -6.17 |
| Cn1c(=O)c2ccc(C(=O)NC3CCCC3)cc2n2c(SCC(=O)Nc3cc(F)ccc3F)nnc12 | 8.34 | -3.62 |
| CC(C)c1nnc2c(=O)n(CC(=O)Nc3ccc(F)cc3)c3ccccc3n12 | 20.52 | 5.44 |
| CCCc1nnc2c(=O)n(CC(=O)Nc3ccc(C#N)cc3)c3ccccc3n12 | 8.01 | -1.86 |
| Cc1nnc2c(=O)n(CC(=O)Nc3cccc(Cl)c3)c3ccccc3n12 | 13.08 | 5.41 |
| COc1ccccc1CNC(=O)Cn1nc2c(N3CCC(C)CC3)nccn2c1=O | 13.11 | -0.77 |
| COc1ccc(-c2cc3c4nnc(CCC(=O)N5CCN(c6ccccc6F)CC5)n4ccn3n2)cc1 | 13.19 | 1.66 |
| Cc1ccc(C)c(C(=O)CSc2nnc3c(=O)n(-c4ccc(F)c(F)c4)ccn23)c1 | 18.46 | 1.4 |
| O=C(CSc1nnc2c(=O)n(-c3ccccc3)ccn12)Nc1ccc(F)cc1F | -3.92 | -2.13 |
| Cc1cc(Br)ccc1NC(=O)Cn1nc2c(SC3CCCCC3)nccn2c1=O | 6.25 | -6.44 |
| COc1ccc(NC(=O)Cn2nc3c4cc(-c5ccc(C)cc5)nn4ccn3c2=O)cc1 | -5.75 | -1.43 |
| Cc1cc2nn(CC(=O)Nc3cc(F)ccc3C)c(=O)n2c(Nc2ccc(F)c(C)c2)n1 | 9.03 | -0.59 |
| COc1ccc(NC(=O)Cn2nc3ccc(-c4ccccc4)nn3c2=O)cc1OC | 0.84 | -8.27 |

| Structure (SMILES) | Inhibition (Staphylococcus aureus) [%] | Inhibition (Escherichia coli) [%] |
| --- | --- | --- |
| O=c1c2nnc(SCc3ccc(Cl)cc3)n2ccn1-c1ccc(F)c(F)c1 | 4.12 | 3.28 |
| CCC(C)NC(=O)Cn1nc2n(Cc3cccs3)c(=O)c3sccc3n2c1=O (configuration not stated) | 3.01 | -5.74 |
| COc1cccc(CN(c2ccc(F)c(F)c2)S(=O)(=O)c2ccc3nncn3c2)c1 | -3.79 | -13.18 |
| Cc1ccc(-c2ccc3nn(CC(=O)N4CCN(c5ccccc5)CC4)c(=O)n3n2)cc1C | 8.01 | 2.66 |
| COc1ccc(-c2cc3c4nnc(SCC(=O)Nc5ccc(C)cc5Cl)n4ccn3n2)cc1 | 2.3 | -3.13 |
| CCc1nnc2c(S(=O)(=O)N(Cc3cccc(OC)c3)c3cccc(C)c3)cccn12 | 10.64 | -1.22 |
| CCc1nnc2c(=O)n(CC(=O)Nc3ccc(C#N)cc3)c3ccccc3n12 | 12.29 | -5.97 |
| COc1cccc(CN(c2ccc(C(C)C)cc2)S(=O)(=O)c2cccn3cnnc23)c1 | 7.94 | -1.44 |
| CSc1cccc(NC(=O)Cn2nc3c4c5c(sc4ncn3c2=O)CCCC5)c1 | -8.02 | -9.58 |
| CC(=O)c1ccc(NC(=O)Cn2nc3c(SC4CCCCC4)nccn3c2=O)cc1 | 3.51 | -2.6 |
| CCOC(=O)c1cccc(NC(=O)CSc2nc3ccccc3n3c(C(C)C)nnc23)c1 | 7.87 | -1.12 |
| CC(=O)c1ccc(NC(=O)Cn2nc3c(Sc4ccc(C)cc4C)nccn3c2=O)cc1 | -12.01 | -21.11 |
| COc1ccccc1N1CCN(C(=O)Cn2nc3c(Oc4ccc(C)cc4)nccn3c2=O)CC1 | 6.41 | 0.36 |
| COc1cc(NC(=O)CSc2nnc3c(=O)n(-c4cccc(OC)c4)ccn23)cc(OC)c1 | 2.57 | -9.3 |
| COc1cccc(Sc2nc3ccccc3n3c(=O)n(CC(=O)Nc4ccc(C)c(C)c4)nc23)c1 | 2.16 | 0.23 |
| CSc1cccc(NC(=O)Cn2c(=O)c3nnc(C(C)C)n3c3ccccc32)c1 | 14.38 | 4.25 |
| CCOc1ccccc1CNC(=O)CCc1nnc2ccc(-c3ccccc3)nn12 | 9.42 | -2.56 |
| COc1ccc(CCn2c(=O)c3sccc3n3c(=O)n(Cc4ccccc4Cl)nc23)cc1OC | 1.03 | -4.64 |
| NC(=O)CSc1nnc2c(=O)n(-c3ccccc3)ccn12 | 9.05 | 0.29 |
| Cc1ccccc1Cn1nc2c(=O)n(-c3ccc(Br)cc3)ccn2c1=O | 4.33 | 1.73 |
| Cc1ccccc1Oc1nccn2c(=O)n(CC(=O)Nc3ccc(C#N)cc3)nc12 | 8.67 | -0.39 |
| Cc1cc(NC(=O)Cn2nc3ccc(SC(C)(C)C)nn3c2=O)ccc1Br | -0.85 | -5.34 |
| CCOc1ccc(NC(=O)CSc2nnc3c(=O)n(-c4ccc(OCC)cc4)ccn23)cc1 | 16.17 | -1.04 |
| CCc1ccc(NC(=O)Cn2nc3c(=O)n(-c4ccc(Br)cc4)ccn3c2=O)cc1 | -5.7 | -7.12 |

| Structure (SMILES) | Inhibition (Staphylococcus aureus) [%] | Inhibition (Escherichia coli) [%] |
| --- | --- | --- |
| CC(C)(C)NC(=O)Cn1nc2n(Cc3ccco3)c(=O)c3sccc3n2c1=O | -2.47 | -8.7 |
| CCc1nnc2c(SCC(=O)Nc3ccc(Br)cc3)nc3ccccc3n12 | -16.96 | 0.98 |
| CCOC(=O)c1cccc(NC(=O)Cn2nc3c(Oc4cccc(C)c4C)nccn3c2=O)c1 | -16.27 | -3.26 |
| O=C(CSc1nnc2c(=O)n(-c3ccc(F)cc3)ccn12)NCC1CCCO1 (configuration not stated) | 0 | -8.97 |
| COc1ccc(-n2ccn3c(SCC(=O)N4CCN(c5ccccc5F)CC4)nnc3c2=O)cc1 | 7.08 | -4.94 |
| Cc1ccc2c(c1)N(C(=O)Cn1nc3ccc(S(=O)(=O)C(C)(C)C)nn3c1=O)CCO2 | 10.43 | 3.75 |
| Cc1ccccc1CN(c1ccc(C(C)C)cc1)S(=O)(=O)c1cccn2cnnc12 | 17.72 | 2.74 |
| Cc1ccc(C)c(NC(=O)Cn2nc3c(SCc4ccc(Cl)cc4)nccn3c2=O)c1 | 7.31 | -3.74 |
| COc1ccc(NC(=O)Cn2nc3c4cc(-c5ccc(C)cc5)nn4ccn3c2=O)cc1Cl | -6.7 | -3.03 |
| O=C(CCc1nnc2c(N3CCCCC3)nc3ccccc3n12)NCc1ccc(Br)cc1 | 2.96 | -5.93 |
| CCc1ccccc1NC(=O)Cn1nc2cc(C)nc(Nc3ccc(F)cc3)n2c1=O | 8.34 | -2.85 |
| CCc1cccc(NC(=O)Cn2nc3nc(N4CCCCCC4)ccn3c2=O)c1 | 0.41 | -5.25 |
| COc1ccc(N(Cc2cccc(C)c2)S(=O)(=O)c2ccc3nncn3c2)cc1 | -29.14 | -12.64 |
| O=S(=O)(c1ccc2nncn2c1)N(Cc1cc(F)cc(F)c1)c1ccc(F)cc1 | 2.59 | -3.43 |
| COC(=O)c1ccccc1NC(=O)Cn1nc2c3cc(-c4ccc(OC)cc4)nn3ccn2c1=O | 11.07 | 4.87 |
| Cc1cccc(NC(=O)Cn2nc3ccc(-c4ccccc4)nn3c2=O)c1 | 1.55 | -5.19 |
| COc1ccc(NC(=O)Cn2nc3c4cc(-c5ccc(F)cc5)nn4ccn3c2=O)c(OC)c1 | 8.82 | -0.75 |
| COc1ccc(-c2cc3c4nn(CC(=O)Nc5ccccc5)c(=O)n4ccn3n2)cc1 | 3.97 | 7.52 |
| O=C(Cn1nc2c(N3CCOCC3)nccn2c1=O)NCc1ccc(Cl)cc1 | 9.06 | 3.48 |
| CC(C)c1nnc2c(SCC(=O)Nc3ccc4c(c3)OCO4)nc3ccccc3n12 | -0.91 | -6.38 |
| Cc1ccc(NC(=O)Cn2nc3c(N4CCOCC4)nccn3c2=O)cc1F | 9.97 | 2.81 |
| Cc1cc2nn(CC(=O)Nc3ccc(F)c(F)c3)c(=O)n2c(Nc2ccc(C)c(F)c2)n1 | 7.73 | -3.04 |
| CCOC(=O)c1ccc(NC(=O)Cn2nc3ccc(SC(C)(C)C)nn3c2=O)cc1 | -4.89 | -11.53 |
